Experimental data as given in ChEMBL document CHEMBL1157539, “Thousands of chemical starting points for antimalarial lead identification” (Nature, 2010).

The compounds below were run on HepG2 (assay: GSK_TCMDC: Percent inhibition of human HepG2 cell line. Test compounds present at 10uM.).
Type: functional

Q: For `O=C(NCCCN1CCCC1=O)c1cnc(N2CCC(Oc3ccccc3)CC2)c(Cl)c1`, which Inhibition is on record?
A: 7%

Q: For `Cc1cccc2nc(-c3cccc(-c4ccc(CN5CCCC5CN)cc4)c3)[nH]c12.O=C(O)C(F)(F)F` (stereo not given), which Inhibition is on record?
A: 19%

Q: With `CN(C)CCN(C)Cc1ccc(-c2cccc(NC(=O)c3ccc(Cl)cc3)c2)cc1.O=C(O)C(F)(F)F` as the compound, how does the Inhibition read?
A: 69%

Q: Which Inhibition does the source give for `CCC(=O)OC(CCN(CC)CC)(c1ccccc1)c1ccccc1` here?
A: 30%

Q: With `OC(c1ccc2ccccc2c1)C1CN(CCc2ccccc2)CCC1(O)c1ccccc1` (stereo not given) as the compound, how does the Inhibition read?
A: 1%

Q: With `O=C(Nc1ccc(F)c(F)c1)c1ccc(CN2CCCN(Cc3cccc(O)c3)CC2)cc1.O=C(O)C(F)(F)F` as the compound, how does the Inhibition read?
A: 43%

Q: Which Inhibition does the source give for `O=C(Nc1ccc(C(=O)N2CCN(CCN3CCN(c4cccc(C(F)(F)F)c4)CC3)CC2)cc1)c1ccc(C(F)(F)F)cc1` here?
A: 39%

Q: With `Oc1ccc2[nH]c(-c3cccc(F)c3)nc2c1CN1CCCC1` as the compound, how does the Inhibition read?
A: 0%

Q: With `COc1ccc(OC)c(Cc2cnc3nc(N)[nH]c(=O)c3c2C)c1` as the compound, how does the Inhibition read?
A: 62%

Q: How did the Inhibition turn out when `CCCC(CNCc1cccc(OCC)c1)CNc1cc(=O)c2ccccc2[nH]1` (stereo not given) was run?
A: 0%

Q: For `Br.CC1(C)NC(N)=NC(=N)N1OCCSc1ccccc1`, which Inhibition is on record?
A: 68%

Q: Which Inhibition does the source give for `CCCc1cc(N2CCC(c3ccccc3)(N3CCCCC3)CC2)nc(Nc2ccc(OC)cc2)n1` here?
A: 13%

Q: With `Cc1cccc2nc(-c3cccc(-c4ccc(NC(=O)Cc5ccc[n+]([O-])c5)cc4)c3)[nH]c12` as the compound, how does the Inhibition read?
A: 11%

Q: With `CCn1c(-c2nonc2N)nc2c(-c3cccc(NC(=O)Nc4cccc(C(F)(F)F)c4)c3)ncc(OCCCN)c21.O=C(O)C(F)(F)F` as the compound, how does the Inhibition read?
A: 21%

Q: With `CCCCCCCc1c(C)nc2c(OC)cccc2c1O` as the compound, how does the Inhibition read?
A: 0%

Q: How did the Inhibition turn out when `CCCCc1ccc(NC(=O)Nc2cccc(CCNCc3ccccc3)c2)cc1.O=C(O)C(F)(F)F` was run?
A: 3%

Q: With `N#Cc1cccc(C(=O)Nc2cccc(-c3ccc(CN4CCC(O)CC4)cc3)c2)c1.O=C(O)C(F)(F)F` as the compound, how does the Inhibition read?
A: 15%

Q: Which Inhibition does the source give for `CCOc1cc(C(=O)NC2CC(C)(C)NC(C)(C)C2)ccc1-c1cc2cc(Cl)c(Cl)cc2[nH]1` here?
A: 37%

Q: With `O=C(NC1CCCc2ccccc21)[C@@H]1CCCN1C(=O)c1ccc(O)c(-c2cccc([N+](=O)[O-])c2)c1` (stereo not given in full) as the compound, how does the Inhibition read?
A: 0%

Q: Which Inhibition does the source give for `COCCNCc1cccc(-c2ccc3nccc(Nc4cc(O)ccc4C)c3c2)c1` here?
A: 0%

Q: Which Inhibition does the source give for `Cc1cc(CNC(=O)[C@H](CC2CCCCC2)Nc2ccc(C#N)c3ccccc23)c(C(F)(F)F)o1.O=C(O)C(F)(F)F` here?
A: 13%

Q: With `Cl.N=C(N)Nc1ccc(NC(=O)Nc2ccc(NC(=N)N)cc2)cc1` as the compound, how does the Inhibition read?
A: 0%

Q: Which Inhibition does the source give for `Cc1cc(N[C@@H](Cc2ccccc2)C(=O)NCCc2ccccc2)nc(NCCc2ccccc2)n1.O=C(O)C(F)(F)F` here?
A: 0%

Q: For `CN(C)CCOc1cc(NC(=O)Nc2ccc(-c3ccncc3)c3ccccc23)ccc1I`, which Inhibition is on record?
A: 35%

Q: With `CC1(C)N=C(N)N=C(N)N1OCCCOc1cc(Cl)c(Cl)cc1Cl.Cl` as the compound, how does the Inhibition read?
A: 60%

Q: How did the Inhibition turn out when `COc1ccc(Cl)cc1N1CCN(CCCNC(=O)c2ccc(-c3nc4cc(Cl)c(Cl)cc4[nH]3)c(C)c2)CC1` was run?
A: 4%

Q: For `Cc1ccc(C(O)CNc2ccnc(Nc3cccc(-c4csc(C)n4)c3)n2)cc1` (stereo not given), which Inhibition is on record?
A: 17%

Q: `CC(C)(CNCc1ccc(C(F)(F)F)cc1)c1nc(-c2ccc(Cl)c(O)c2)c(-c2ccncc2)[nH]1.Cl` was tested. Which Inhibition did it give?
A: 42%

Q: `CC(C)(C)NCC(O)COc1ccc(Cl)cc1C1=NNC(=O)CC1.Cl` (stereo not given) was tested. Which Inhibition did it give?
A: 6%

Q: With `Cl.Nc1c(C(=O)NCCCCN2CCN(c3nsc4ccccc34)CC2)sc2ccccc12` as the compound, how does the Inhibition read?
A: 26%

Q: `CC(C)(C)NC(=O)C(c1ccc(F)cc1)N(C(=O)c1ccc(CN2CCOCC2)o1)c1ccc(C2CCCCC2)cc1` (stereo not given) was tested. Which Inhibition did it give?
A: 0%

Q: For `CCCCNC(=O)C(C)NC(=O)c1ccc(O)c(-c2ccc(Cl)c(Cl)c2)c1` (stereo not given), which Inhibition is on record?
A: 0%

Q: With `O=C(NCCc1ccccc1)c1cc(-c2cccnc2)cnc1NCC1CC1` as the compound, how does the Inhibition read?
A: 3%

Q: With `Nc1cccc(CNCc2cccc(-c3cccc(-c4nc5cc(C(F)(F)F)ccc5[nH]4)c3)c2)c1.O=C(O)C(F)(F)F` as the compound, how does the Inhibition read?
A: 8%

Q: With `CCc1cc2c3c(N)nc(N)nc3ccc2n1C(CC)CC` as the compound, how does the Inhibition read?
A: 71%

Q: For `CCc1c(C)nc(-n2nc(C)cc2NC(=O)CCc2ccccc2)[nH]c1=O`, which Inhibition is on record?
A: 48%

Q: How did the Inhibition turn out when `O=C1SC(=Cc2ccc(O)c(O)c2)C(=O)N1c1ccccc1` was run?
A: 12%

Q: For `Cc1cccc2nc(-c3cccc(-c4cccc(NC(=O)NC5CC5c5ccccc5)c4)c3)[nH]c12` (stereo not given), which Inhibition is on record?
A: 0%

Q: With `N#Cc1cccc(C(=O)Nc2cccc(-c3ccc(C(=O)NCCCN4CCOCC4)cc3)c2)c1` as the compound, how does the Inhibition read?
A: 21%

Q: `CC(=O)Nc1cccc(C(=O)Nc2cccc(-c3csc(-c4nc5ccccc5[nH]4)c3)c2)c1` was tested. Which Inhibition did it give?
A: 39%
